From PubChem BioAssay AID652068 (The Scripps Research Institute Molecular Screening Center, 2013)
About 4,000 (93%) of roughly 4,300 compounds were called active.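 The calls were made as follows: active = inhibition above its plate's cutoff, the mean test-well inhibition plus 3 SD (cut at about 4.8% in these data); inactive = the rest.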 The set was probably picked from earlier hits. Only a sample is shown.

assay: displacement of TO-PRO-1 from CAG DNA duplex, counter-screen for rCAG RNA repeat binder project, biochemical, fluorescence, TO-PRO-1 dye, d(CAG) DNA oligo (AID 652068); conditions: d(CAG) DNA oligo TO-PRO-1 dye displacement, at 3 µM, stronger effect = higher value;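 also: 0% = DNA dye mix with DMSO and 100% = 100 µM mitoxantrone; hits displace the dye from DNA and so lower well fluorescence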

| Structure (SMILES) | inhibition |
| --- | --- |
| N#Cc1c(-c2ccccc2)nc(SCc2cccc(C(F)(F)F)c2)[nH]c1=O | 50% (active) |
| NS(=O)(=O)c1ccc(N=Nc2c(O)[nH]c3ccc(Br)cc23)cc1 | 9.96% (active) |
| O=C(O)c1ccc(N/N=C/c2cn(-c3ccccc3)nc2-c2cccs2)cc1 | 23% (active) |
| O=C(O)c1ccc2c(c1)C(=O)N(c1ccc(/C=C/C(=O)c3ccccc3)cc1)C2=O | 23.6% (active) |
| COc1ccc(C(N)c2csc(NC(=O)Nc3cccc(C(F)(F)F)c3)n2)cc1 (stereo not drawn) | 10.1% (active) |
| Cc1oc2c(F)c(F)c(F)c(F)c2c1S(=O)(=O)Nc1cccc(C(F)(F)F)c1 | 13.1% (active) |
| Cc1cc(C(=O)N/N=C/c2ccc(O)c([N+](=O)[O-])c2)c(C)n1-c1ccc(F)cc1 | 14.8% (active) |
| N#Cc1c(-c2ccccc2)cc(-c2ccccc2)nc1SCC(=O)O | 13% (active) |
| O=C(CCc1ccccc1Cl)Nc1ccc(S(=O)(=O)Nc2nccs2)cc1 | 10.9% (active) |
| O=C(Nc1nnc(-c2ccccc2)o1)c1cc(-c2cccs2)nc2ccccc12 | 28.7% (active) |
| CC(C)=CCCC1(C)C=Cc2c(ccc3c2[nH]c2cc(O)c(C)cc23)O1 (stereo not drawn) | 15.3% (active) |
| COc1ccccc1/C=C/C=N/n1c(-c2ccc(Cl)cc2Cl)n[nH]c1=S | 15.2% (active) |
| COc1ccccc1C1C(C#N)=C(N)Oc2c1c(-c1ccccc1)nn2-c1ccccc1 (stereo not drawn) | 12% (active) |
| CO/N=C(\C(=O)N[C@@H]1C(=O)N2C(C(=O)O)=C(COC(C)=O)CS[C@H]12)c1csc(N)n1 (stereo in doubt) | 17.5% (active) |
| Nc1[nH]c(=S)nc2nc(-c3ccccc3)c(-c3ccccc3)nc12 | 13.8% (active) |
| Cc1ccc(NC(=O)Nc2nnc(-c3ccncc3)s2)cc1 | 13.7% (active) |
| COc1ccc(OC)c(NC(=O)CSc2nc(-c3ccccc3)cc(=O)[nH]2)c1 | 5.74% (active) |
| O=C1Oc2ccccc2C(=O)/C1=C/c1ccccc1O | 10.7% (active) |
| COC(=O)c1c(NC(=O)C2CC(C)=C(C)CC2C(=O)O)sc2c1CCCCC2 (stereo not drawn) | 20.6% (active) |
| CCc1ccc(OC(C)C(=O)Nc2ccc(S(=O)(=O)Nc3cc(C)on3)cc2)cc1 (stereo not drawn) | 5.12% (active) |
| Cc1ccc(N=C2NC(=O)/C(=C/C=C/c3ccco3)S2)cc1C | 23.8% (active) |

| Structure (SMILES) | inhibition |
| --- | --- |
| CCOc1cc(/C=C(\C#N)c2nc(-c3cccs3)c(NC(C)=O)s2)ccc1O | 16.7% (active) |
| O=C(NC(=S)Nc1ccccc1C(=O)O)c1ccc(-c2ccc(Br)cc2)o1 | 40.4% (active) |
| CCOC(=O)c1ccccc1N1C(=O)C2Sc3[nH]c(=O)sc3C(/C=C/c3ccccc3)C2C1=O (stereo not drawn) | 18.1% (active) |
| C=C1c2c(Cl)ccc(O)c2C(O)=C2C(=O)[C@]3(O)C(O)=C(C(N)=O)C(=O)[C@@H](N(C)C)[C@@H]3[C@@H](O)C12 (stereo partly drawn) | 38% (active) |
| Cc1ccccc1-n1c(SCC(=O)Nc2cccc3ccccc23)nc(O)cc1=O | 7.03% (active) |
| O=C(COC(=O)c1ccc(NS(=O)(=O)c2cccs2)cc1O)Nc1ccc(F)cc1 | 5.07% (active) |
| COc1cc(C2CC(=O)N3CN(Cc4ccccc4)CSC3=C2C#N)ccc1OCc1ccccc1 (stereo not drawn) | 12.4% (active) |
| Cc1sc2nc(SCC(=O)c3ccc(O)c(O)c3)n(Cc3ccco3)c(=O)c2c1C | 31.4% (active) |
| Cc1ccc(C(=O)O)cc1-c1ccc(/C=C2\SC(=O)N(CC(=O)Nc3ccc4c(c3)OCO4)C2=O)o1 | 59.2% (active) |
| COc1cc(NC(=O)c2ccccc2NS(=O)(=O)c2ccc(Cl)s2)cc(OC)c1 | 46.6% (active) |
| Cc1cc(/C=N/Nc2ccc([N+](=O)[O-])cn2)c(C)n1-c1cccc(C(=O)O)c1 | 10.4% (active) |
| COc1cc2ccccc2cc1C(=O)Nc1ccc(S(=O)(=O)Nc2cc(C)on2)cc1 | 23.6% (active) |
| CCOC(=O)c1csc(NC(=O)Nc2cccc(OC)c2)n1 | 16.7% (active) |
| O=[N+]([O-])c1cc(Cl)cc(/C=N/NC(=S)Nc2cc(S(=O)(=O)N3CCOCC3)ccc2Cl)c1O | 84.8% (active) |
| CC1(C(=O)NS(=O)(=O)Cc2cccc(Cl)c2)CCN1C(=O)Cc1ccc(Cl)cc1Cl (stereo not drawn) | 36.2% (active) |
| Cc1ccc(OCCC(=O)Nc2ccc(S(=O)(=O)Nc3nccs3)cc2)cc1 | 14.7% (active) |
| COc1ccc(-c2nc3ccc(Br)cn3c2Cc2ccc(C)cc2)cc1OC | 5.84% (active) |
| COc1cccc(/C=N/Nc2ccc(S(=O)(=O)Nc3ccccc3C(=O)O)cc2[N+](=O)[O-])c1O | 79.1% (active) |
| Cc1cc(/C=C2/C(=N)N3C(=NC2=O)SN=C3S(C)(=O)=O)c(C)n1-c1ccccc1 | 53.2% (active) |
| O=C(c1cccnc1)N(c1cc2sc(=O)oc2c2ccccc12)S(=O)(=O)c1ccccc1 | 20.1% (active) |
| Cn1c2ccccc2c2cc(/C=C(\NC(=O)c3ccccc3)C(=O)NCC(=O)O)ccc21 | 12.6% (active) |

| Structure (SMILES) | inhibition |
| --- | --- |
| O=C(NNc1c2ccccc2nc2ccccc12)c1cc2ccccc2cc1O | 27.7% (active) |
| Cc1ccc(-n2c(SCC(=O)Nc3ccc(S(=O)(=O)Nc4nccs4)cc3)nnc2-c2ccccn2)cc1 | 23.8% (active) |
| CN(C)S(=O)(=O)c1cccc(-c2nn(-c3ccccc3)cc2/C=C2\SC(=S)N(CC(=O)O)C2=O)c1 | 55.3% (active) |
| Clc1ccccc1CSc1nnc(-c2ccco2)c(-c2ccco2)n1 | 30% (active) |
| COc1ccc(NS(=O)(=O)c2cc(NC(=O)CC(=O)c3ccc([N+](=O)[O-])cc3)ccc2C)cc1 | 19% (active) |
| Cc1ccc(C(=O)/C=C/Nc2ccc(S(=O)(=O)Nc3onc(C)c3C)cc2)cc1 | 16.3% (active) |
| O=C(Nc1cccc(F)c1)c1cc(-c2ccco2)nc2ccccc12 | 3.28% (inactive) |
| O=C(O)CC/C(=C\c1cc2c(cc1Br)OCO2)c1nc2ccccc2s1 | 13.3% (active) |
| O=C(O)c1cccc(NC(=O)c2cc(-c3cccc(Cl)c3)nc3ccccc23)c1 | 14.3% (active) |
| Cc1cc(C)cc(OCC(=O)Nc2cc(NC(=O)COc3cc(C)cc(C)c3)cc(C(=O)O)c2)c1 | 39.1% (active) |
| CSc1ccc(C=Nn2c(-c3ccc(F)cc3)n[nH]c2=S)cc1 | 11.3% (active) |
| Cc1ccc(/C=C/C(=O)Nc2ccc([N+](=O)[O-])c(NC(=O)/C=C/c3ccc(C)o3)c2)o1 | 24.9% (active) |
| CCOC(=O)C1Nc2ccc(C(F)(F)F)cc2C2C=CCC12 (stereo not drawn) | 9.84% (active) |
| CCC(C)Cn1c(O)cc2nn(-c3nc4ccccc4s3)c(=O)c-2c1C (stereo not drawn) | 30.4% (active) |
| CCSc1nsc(NC(=O)Nc2cccc(C(C)=O)c2)n1 | 12.6% (active) |
| CCc1nnc(NS(=O)(=O)c2ccc(NC(=S)NC(=O)c3cccs3)cc2)s1 | 16.6% (active) |
| N#Cc1ccccc1CN1C(=O)S/C(=C/c2cccn2-c2cccc(C(=O)O)c2)C1=O | 25.7% (active) |
| Nc1cccc(-c2cc(-c3ccccc3)nc(-c3cccc(N)c3)n2)c1 | 6.95% (active) |
| O=C(Nc1ccccc1)Nc1nc2ccccc2s1 | 14.7% (active) |
| N#CCC(=O)Nc1ccc(C(=O)OCC(=O)Nc2sc3c(c2C#N)CCCC3)cc1 | 17% (active) |
| Cc1ccc(Sc2cc(C(=O)c3ccccc3C(=O)O)ccc2[N+](=O)[O-])cc1 | 29.8% (active) |

| Structure (SMILES) | inhibition |
| --- | --- |
| CCc1nnc(NS(=O)(=O)c2ccc(NC(=O)c3cccc(OC(F)(F)C(F)F)c3)cc2)s1 | 22.8% (active) |
| O=[N+]([O-])c1cc(Br)c(O)c(/C=N/Nc2nc3ccccc3s2)c1 | 83.5% (active) |
| COc1ccc(S(=O)(=O)NCCc2c[nH]c3ccccc23)cc1OC | 0.56% (inactive) |
| COc1ccc(-c2cc(C(=O)NC(Cc3c[nH]c4ccccc34)C(=O)O)c(C)o2)cc1OC (stereo not drawn) | 16.9% (active) |
| CCCCC[C@@H]1C=C(C(=O)O)[C@H](c2ccc(C#N)cc2)N1S(=O)(=O)c1ccc(C)cc1 | 20.6% (active) |
| CC(=O)Nc1ccc(-c2csc(NC(=O)Nc3ccccc3)n2)cc1 | 22.8% (active) |
| CCOc1ccc(C(=O)Nc2ccc(S(=O)(=O)Nc3cc(C)on3)cc2)cc1 | 6.38% (active) |
| O=C(O)CCn1cc(/C=C/C(=O)c2ccc(Cl)cc2)c(-c2cccc(Br)c2)n1 | 53.6% (active) |
| CC1(C(=O)NS(=O)(=O)c2ccc3ccccc3c2)CCN1C(=O)C1(c2ccc(Cl)cc2)CCC1 (stereo not drawn) | 31.7% (active) |
| CN(C(=O)COC(=O)c1cc(-c2ccco2)nc2ccccc12)C1CCS(=O)(=O)C1 (stereo not drawn) | 13.2% (active) |
| O=C(O)c1ccc(NC(=O)c2cn(-c3ccccc3)nc2-c2ccc(Cl)cc2)cc1 | 23.2% (active) |
| CC(C)c1ccc(CC(=O)N2CCC2(C)C(=O)NS(=O)(=O)c2ccc(C(C)(C)C)cc2)cc1 (stereo not drawn) | 25.3% (active) |
| O=C(Nc1cccc(Cl)c1)Nc1ccccc1NS(=O)(=O)c1cccs1 | 9.83% (active) |
| C[C@H]([C@@H](O)[C@@H](O)[C@@H](C)C(C)(C)C)[C@H]1CC[C@H]2C3CC[C@H]4C[C@H](OS(=O)(=O)O)[C@@H](OS(=O)(=O)O)C[C@]4(C)[C@H]3CC[C@]12C (stereo partly drawn) | 61.2% (active) |
| Cc1noc(NS(=O)(=O)c2ccc(NC(=O)c3oc4ccc(F)cc4c3C)cc2)c1C | 25.4% (active) |
| COc1ccc(-c2cc(=O)oc3cc(OCC(=O)N[C@@H](Cc4c[nH]c5ccccc45)C(=O)O)ccc23)cc1 | 26.4% (active) |
| Cc1ccc([C@@H]2CC=C(C(=O)O)[C@H](c3cccc(Cl)c3)N2S(=O)(=O)c2ccc(C)cc2)cc1 | 41.1% (active) |
| O=C(N/N=C/c1cc(Cl)cc([N+](=O)[O-])c1O)C(O)(c1ccccc1)c1ccccc1 | 17.8% (active) |
| COc1cc(OC)c(S(=O)(=O)Nc2ccccc2C(=O)O)cc1S(=O)(=O)Nc1ccccc1C(=O)O | 6.92% (active) |
| CC1CCCCN1S(=O)(=O)c1ccc(C(=O)Nc2nnc(-c3cccs3)o2)cc1 (stereo not drawn) | 14.2% (active) |
